Screens (PubChem BioAssay)
JMJD2E inh: qHTS Assay for Inhibitors of Human Jumonji Domain Containing 2E (JMJD2E) | hit rate 1.6% among 230,000 | Lysine-specific demethylase 4E (Homo sapiens), B2RXH2 | Potency, µM (doses to about 57.1 µM), inactives show at the highest dose activity change, negative = inhibition, actives largely listed as inhibitors | JMJD2E catalytic domain, FDH-coupled NADH fluorescence (FDH is formaldehyde dehydrogenase) | AID 2147, 2009; active = well fitted inhibition curve with a large enough effect, not every such curve was filed as active; inconclusive = small, poorly fitted or top-dose-only effect, or another doubt; inactive = no such curve, though single readings can be large or run the other way;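 also: potency is read from the fitted curve at half-maximal effect; 0% = wells with enzyme and -100% = buffer wells without enzyme; nearly all actives have a fitted effect of over 50% in size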
Target sequence (B2RXH2 1-337 limits assumed): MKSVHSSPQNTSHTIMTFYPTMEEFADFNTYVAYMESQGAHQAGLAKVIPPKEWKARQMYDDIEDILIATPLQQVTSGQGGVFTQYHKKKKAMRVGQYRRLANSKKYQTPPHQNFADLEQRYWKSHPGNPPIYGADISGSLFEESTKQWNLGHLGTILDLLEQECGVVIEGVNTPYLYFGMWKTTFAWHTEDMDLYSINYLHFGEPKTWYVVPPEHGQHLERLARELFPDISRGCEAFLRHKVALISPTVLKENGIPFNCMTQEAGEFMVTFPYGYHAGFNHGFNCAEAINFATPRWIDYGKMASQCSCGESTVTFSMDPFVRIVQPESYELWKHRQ
Tau fluor counter: Counterscreen qHTS for Inhibitors of Tau Fibril Formation, Fluorescence Polarization | AID 1463, 2008 | hit rate 0.93% among 280,000 | tau K18 P301L Alexa594 fluorescence, heparin fibrillization | Potency, µM (series often up to 57.7 µM), inactives show at the highest dose activity change, negative = decrease; also: potency is read from the fitted curve at half-maximal effect; nearly all actives have a fitted effect of over 55% in size
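Human tau K18 P301L (15 uM unlabeled, 0.24 uM Alexa 594-labeled) in 100 mM sodium acetate pH 7 with 20 uM heparin, 6 hr at 37 C. ThT 30 uM added, 1 hr ambient; Alexa 594 FP and total fluorescence read at 555/632 nm.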
Tau fibril ThT: qHTS for Inhibitors of Tau Fibril Formation, Thioflavin T Binding | Microtubule-associated protein tau (Homo sapiens), P10636 | recombinant tau K18 P301L (four-repeat tau fragment), heparin-induced fibrillization, ThT fluorescence | Potency, µM (highest dose often 57.4 µM), for inactives: at the highest dose activity, negative = inhibition, hits mostly inhibitors | hit rate 2.1% among 270,000 | AID 1460, 2008; also: potency is read from the fitted curve at half-maximal effect; nearly all actives have a fitted effect of over 55% in size
Target sequence (P10636 561-689 P618L limits assumed): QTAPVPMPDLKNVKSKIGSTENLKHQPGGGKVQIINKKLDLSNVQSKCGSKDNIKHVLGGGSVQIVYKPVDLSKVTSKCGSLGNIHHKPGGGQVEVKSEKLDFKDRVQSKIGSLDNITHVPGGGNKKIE
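Aggregation was driven by heparin (20 uM final) acting on recombinant tau […] bearing P301L in 100 mM sodium acetate pH 7; fibrils were detected with Thioflavin T.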
Tau fibril FP: qHTS for Inhibitors of Tau Fibril Formation, Fluorescence Polarization; K18 P301L tau heparin fibrillization, Alexa594 FP, 6 h; Potency, µM (doses to about 57.7 µM), for inactives: at the highest dose activity, negative = inhibition, actives largely listed as inhibitors; hit rate 0.39% among 280,000; Microtubule-associated protein tau (Homo sapiens), P10636; AID 1468, 2008; also: potency is read from the fitted curve at half-maximal effect; nearly all actives have a fitted effect of over 55% in size
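Human K18 P301L fragment (15 uM unlabeled plus 0.24 uM Alexa 594-labeled) in 100 mM sodium acetate pH 7 with compound, aggregation induced by 20 uM heparin for 6 hr at 37 C. ThT (30 uM) added for 1 hr, then Alexa 594 FP read.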
Sfp PPTase inh: qHTS Assay for Inhibitors of Bacillus subtilis Sfp phosphopantetheinyl transferase (PPTase); Biochemical Sfp PPTase activity, qHTS; hit rate 3.5% among 310,000; Potency, µM, without a hit: largest response in the series, negative = inhibition, usual class: inhibitors; 4'-phosphopantetheinyl transferase ffp (Bacillus subtilis), Q9F4F7;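 also: the enzyme is Sfp with the accession as filed and its product quenches rhodamine fluorescence; potency is read from the fitted curve at half-maximal effect; 0% = enzyme reaction without inhibitor and -100% = no enzyme wells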
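Buffer: 50 mM Hepes-Na pH 7.6, 10 mM MgCl2, 0.01% Nonidet P-40, 0.01% BSA. Enzyme 15 nM, pre-exposed to compound 15 min; substrates then added and fluorescence change tracked over 30 min.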
FBPA coupling cs: qHTS Assay for Inhibitors of Fructose-1,6-bisphosphate Aldolase from Giardia Lamblia: Coupling assay counterscreen. activity change, negative = inhibition, % at 58.2 µM, hits read low. hit rate 0.67% among 290,000. coupling enzyme system counterscreen, AmpLite Red fluorescence. AID 2472, 2010; in the data active = activity change below about -30%
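Coupling enzymes only (glyceraldehyde-3-phosphate) + compound, at 57.5 uM final, 10 min RT; add substrate/coupling/AmpLite Red mix, 20 min RT; fluorescence ex 525/em 598 nm. Actives flag coupling-system interference.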
* hit, by the source's call; ? = inconclusive; · = no result shown; ! = repeats disagree; [ ] = another dose, or the depositor's remark. Rows were chosen to be rich in hits. Some 5.3% of all compounds tested hit in one or more screens of this group. Unless noted, calls follow the shape of the dose curve; as a rule, active = well fitted curve in the direction sought with a large enough effect; inconclusive = small, poorly fitted or top-dose-only effect, or another doubt; inactive = no such curve, though single readings can be large; an effect the other way counts as inactive or inconclusive. Unless noted, % is scaled to controls: 0 for no effect and ±100 for the full control effect.

SMILES	JMJD2E inh	Tau fluor counter	Tau fibril ThT	Tau fibril FP	Sfp PPTase inh	FBPA coupling cs
Cn1c(=O)n(C)c2cc(NS(=O)(=O)c3ccc(C(C)(C)C)cc3)c(NCc3ccccc3)cc21	·	?	?	3%	·	·
CCc1cccc2c(C(=O)COC(=O)c3ccc([N+](=O)[O-])s3)c[nH]c12	-18%	11µM*[quencher]	7.1µM*	-8%	2%	-4
CCOC(=O)COn1c(=O)c(-c2cc3ccccc3o2)[n+]([O-])c2ccccc21	-2%	-14%	?	1%	79µM*	-8
COCCn1c(=O)c(-c2ccc(Cl)cc2)nc2cnc(Nc3ccccc3)nc21	·	·	·	·	22%	3
CCCCN(CCCC)CCCNC(=O)c1cc(-c2ccc(Cl)s2)nc2ccccc12	·	?	-15%	-10%	·	·
CCn1c(=O)cc(C(F)(F)F)[nH]c1=S	?	0%	-3%	-7%	79µM*	0
Nc1nc(-c2ccc3c(c2)CCC(=O)N3)cs1	1%	-8%	?	-5%	40µM*	1
C=C(C)C(=O)OCCOCC	·	·	·	·	-9%	1
CCCn1c(=O)c2ccccc2n2c(=S)[nH]nc12	·	·	·	·	79µM*	0
CCCCC(=O)Nc1nc2c(OC)ccc(OC)c2s1	-9%	-29%	?	6%	6%	1
CN1C(=O)C(N=Nc2ccccc2C(=O)O)N(C)C1=S (stereo unspecified)	-3%	1%	4.5µM*	-6%	-10%	1
COc1ccccc1NC(=O)C1CCN(S(=O)(=O)c2ccc3[nH]c4c(c3c2)CCCCC4)CC1	·	?	-4%	0%	·	·
Oc1ccc(N2CCN(c3nnnn3-c3ccccc3)CC2)cc1	-23%	-3%	-5%	12%	56µM*	-7
CCOc1ccc2cc(S(=O)(=O)n3ccnc3C)ccc2c1	?	0%	-13%	0%	40µM*	0
O=C1/C(=C/c2cccnc2)CCC/C1=C\c1cccnc1	4%	-16%	6.3µM*	?	-7%	6
O=C(Nc1ccccc1)c1ccc(-c2ccc([N+](=O)[O-])cc2)o1	·	·	·	·	50µM*	-1
Oc1c(N=Nc2ccccc2)sc2ccccc12	-7%	-23%	2.5µM*	4%	1%	-9
S=c1nc(-c2ccc(Cl)cc2)[nH][nH]1	?	11%	·	-5%	45µM*	6
Cc1cc(-c2nsc(=O)o2)c(S(C)(=O)=O)s1	-1%	-13%	32µM*	?	-84%	3
COc1ccccc1NC(=S)N(CCCN1CCOCC1)Cc1cn(C)c2ccccc12	-1%	-19%	-8%	-3%	-6%	0
COc1ccccc1C1c2[nH]c3ccccc3c2CCN1Cc1cnc(C)s1 (stereo unspecified)	?	-24%	-17%	?	8%	0
COc1ccc([N+](=O)[O-])cc1NS(=O)(=O)Cc1ccccc1	·	·	·	·	13%	2
CCOC(=O)C1=CN(c2cccc(F)c2)C=C(C(=O)OCC)C1c1cc(OC)c(O)c([N+](=O)[O-])c1	2%	?	13µM*	9%	-30%	1
CCOC(=O)N1CCC(NC(=O)C2CCN(C(=O)N3CC(C)Oc4ccccc43)CC2)CC1 (stereo unspecified)	4%	-7%	-3%	7%	9%	1
Cn1c(=O)c2ccccc2n2c(CCl)nnc12	·	·	·	·	22%	5
SMILES	JMJD2E inh	Tau fluor counter	Tau fibril ThT	Tau fibril FP	Sfp PPTase inh	FBPA coupling cs
Cc1[nH]n(-c2ncc(-c3ccc(Cl)cc3)s2)c(=O)c1C(c1ccc(Cl)cc1)C(C#N)C#N (stereo unspecified)	?	?	11µM*	40µM*	?	3
Cc1cccc(Cn2c(C)c(CNC3CCCCCC3)c(C(=O)O)c2C)c1	·	1%	-4%	5%	·	·
C/C=C(\C)[C@H](O)C[Si](C)(C)c1ccccc1	3%	-3%	0%	3%	-7%	1
COC(=O)c1ccc2c(c1)N(CC(=O)Nc1ccc(C)cc1Cl)C(=O)c1ccccc1S2	·	-1%	-1%	-6%	·	·
CCN(CC)c1ccc(S(=O)(=O)N2CCOCC2)cc1NC(=O)CSC(=S)N1CCCC1	·	·	·	·	25µM*	-2
Cc1nc(Nc2ccccc2)sc1-c1ccccc1	3%	7.9µM*[quencher]	?	12%	?	-10
COC(=O)c1c(C)oc2ccc(N(C(=O)Oc3ccccc3)S(=O)(=O)c3ccc(C(C)(C)C)cc3)cc12	·	-10%	-4%	-13%	·	·
Nn1c(=S)[nH]nc(Cc2ccc(O)cc2)c1=O	?	1%	-11%	0%	16µM*	-3
Cc1ccc(CNC(=O)c2nn(-c3ccc(Cl)cc3)nc2CO)cc1	·	2%	7%	-6%	·	·
Cc1cc(C)cc(N=Cc2ccc([N+](=O)[O-])s2)c1	?	-19%	?	-8%	12%	-21
C=CCn1c(SCC(=O)Nc2c(C)n(C)n(-c3ccccc3)c2=O)nc2scc(-c3ccccc3)c2c1=O	5%	-3%	-6%	1%	16%	12
COn1c2c(c3c4nonc4ccc31)CCCC2	?	?	14µM*	?	-27%	-43*
COCCN=C1NN=C(c2ccc(NC(C)=O)cc2)CS1	?	-27%	28µM*	?	40µM*	0
CCOc1ccc(-n2c(=O)c3c(C)c(C)sc3n(CC(=O)N3CCC(C)CC3)c2=O)cc1	·	-18%	-15%	-5%	·	·
N#C/C(=C(/O)c1ccc(-c2cccc([N+](=O)[O-])c2)o1)c1nc2ccccc2s1	0%	?	6.3µM*	10%	35µM*	-2
COc1ccccc1C1C=C(c2ccc(Cl)cc2)Nc2nc(-c3ccc(Cl)cc3)nn21 (stereo unspecified)	·	-20%	?	-14%	·	·
Nc1cc(-c2ccc(Br)cc2)[nH]n1	4%	-1%	4%	7%	4%	-1
